Screening results from PubChem.
Rows were chosen to be rich in hits. Some 0.47% of all compounds tested hit in one or more screens of this group.
CCT chaperon mod = High-Throughput Screening for Modulators of Cytosolic Chaperonin Activity; purified chaperonin ATPase assay, HTRF ADP detection, 30 min; activity change, % (concentration not given with the values), hits read low; actives 0.3% (n = 360,000); AID 651819, 2012; in the data active = activity change below about -30%
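TRiC (40 or 20 nM final, by batch activity) in 30 mM Tris pH 7.4, 100 mM KCl, 5 mM MgCl2, 1 mM DTT was treated with compound at 76 uM single dose, then 10 uM ATP, 30 min at 37 °C. ADP was read by HTRF Transcreener.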
A-T KAP1 phos = qHTS Assay for Identifying a Potential Treatment of Ataxia-Telangiectasia; F2112 A-T fibroblasts, KAP-1 phosphorylation AlphaLISA; neocarzinostatin DNA damage 30 min before lysis; Potency, µM (series often up to 57.5 µM), most hits filed as activators; actives 0.19% (n = 320,000); AID 485349, 2010; also: nearly all actives have a fitted effect of over 45% in size
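hTERT-immortalized A-T patient fibroblasts (F2112), 500 cells/well in OPTI-MEM, 1% FBS, got compounds for 60 min, then NCS for 30 min at 37C. Lysates were then assayed for phospho-KAP-1 by AlphaLISA (anti-pKAP1 donor, anti-KAP1 acceptor beads), 6 hr at 25C.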
MmCpn inh = Inhibitors of TCP-1 ring complex (TRiC) of Methanococcus maripaludis (MmCpn): qHTS; purified Mm-Cpn ATPase, ADP Transcreener TR-FRET; Potency, µM (series often up to 76.9 µM), actives largely listed as inhibitors; Chaperonin Mm-Cpn (Methanococcus maripaludis); AID 504842, 2011; actives 0.031% (n = 330,000); also: nearly all actives have a fitted effect of over 80% in size
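ATPase read-out: TR-FRET ADP immunoassay (anti-ADP Eu cryptate vs ADP-d2), ex 320 nm, em 590/665 nm; signal drops as ADP forms. Enzyme 25 nM, ATP 10 uM, 30 min at 37°C after 10 min compound preincubation.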
Anesthetic bind = qHTS Assay for Identification of Novel General Anesthetics; actives 0.074% (n = 350,000); Potency, µM (doses to about 77.5 µM), actives largely listed as inhibitors; AID 485281, 2010; Ferritin light chain (Equus caballus), P02791; apoferritin/1-aminoanthracene competitive binding, fluorescence; also: nearly all actives have a fitted effect of over 20% in size
Target sequence (P02791 2-175 limits assumed): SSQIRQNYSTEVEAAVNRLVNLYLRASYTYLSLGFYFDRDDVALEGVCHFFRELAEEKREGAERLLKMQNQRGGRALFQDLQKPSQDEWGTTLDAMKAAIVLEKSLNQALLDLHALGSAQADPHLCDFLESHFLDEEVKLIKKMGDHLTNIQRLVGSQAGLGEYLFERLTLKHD
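Steps: apoferritin (10 uM) was premixed with half-saturated 1-AMA in PBS, compounds were pin-transferred, plates stood 10 min at room temperature, fluorescence was read at 380/535 nm, and curves were fitted with a Hill equation.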
Numbers stand for hits; – = inactive; ? = inconclusive; · = not tested or not shown; [ ] = dose if it differs, or a comment. Unless noted, calls follow the shape of the dose curve; as a rule, active = well fitted curve in the direction sought with a large enough effect; inconclusive = small, poorly fitted or top-dose-only effect, or another doubt; inactive = no such curve, though single readings can be large; an effect the other way counts as inactive or inconclusive.

SMILES | CCT chaperon mod | A-T KAP1 phos | MmCpn inh | Anesthetic bind
CCOC(=O)C1C(C(=O)OC)=C(CC(C)C)c2ccccc2N1S(=O)(=O)C(F)(F)F (stereo unspecified) | · | · | · | –
CC(=O)c1cc(-c2ccccc2)n(CCC(=O)Nc2ccc(C(C)C)cc2)c1C | · | · | · | –
O=C1NCCCC2c3c(cc(Br)c(O)c3Br)OC12N1CCOCC1 (stereo unspecified) | – | 20µM | – | –
COc1ccc(CCNC2=NCCS2)cc1OC | – | 1.3µM | – | –
CCC(C)Sc1cc(-c2nc3ccccn3c2NC2CCCCC2)ccc1OC (stereo unspecified) | – | 32µM | – | ·
O=C(CSc1nc2cc(Cl)ccc2o1)N1CCOCC1 | -30.7 | – | – | –
COc1ccc(-c2nc3ccc(N4CCCC4)cc3c(=O)[nH]2)cc1OC | -79 | – | – | –
CCC(C)Sc1cccc(-c2nc3ccc(C)cn3c2NC2CCCCC2)c1 (stereo unspecified) | – | 25µM | – | ·
Cc1c(C(=O)N2CCN(Cc3ccc4c(c3)OCO4)CC2)sc2ncnc(N3CCN(c4ccccc4F)CC3)c12 | -73.5 | – | – | –
COC(=O)c1ccccc1NC(=O)CSc1nc2ccsc2c(=O)n1CCC(C)C | · | · | · | –
COc1ccc(C(C(=O)NCc2ccccc2)N(C(=O)Cn2nnc3ccccc32)c2cccc(OC)c2)cc1 (stereo unspecified) | · | · | · | –
Cc1ccc(N2C(=O)CC(Sc3nccc(C)n3)C2=O)cc1 (stereo unspecified) | -53.3 | – | – | –
CC(=O)Nc1ccc(S(=O)(=O)NC2(C(F)(F)F)C(=O)Nc3c2c(=O)[nH]c(=O)n3-c2ccc(C)c(C)c2)cc1 (stereo unspecified) | · | · | · | –
CCC1Sc2ccc(S(=O)(=O)Nc3ccc(OC)cc3)cc2NC1=O (stereo unspecified) | – | – | – | –
CCN(C(=O)COc1cc(=O)n(C)c2ccccc12)c1cccc(Cl)c1 | -55 | – | – | –
CC1(C)CC(c2csc(N)n2)CCO1 (stereo unspecified) | -39.2 | – | –[15.4 µM] | ?
COC(=O)c1cnn(-c2ccc(C(=O)Nc3cccc(C(C)=O)c3)cc2)c1N | · | 28µM | – | –
Cc1ccc(C2=NN(CC(=O)NCCc3ccccc3)C(=O)CC2)cc1 | · | · | · | 2.5µM
CCCC(=O)c1ccc2c(c1)OCCO2 | – | – | – | –
O=C(Nc1nnc(SCc2ccccc2)s1)c1cc2c(s1)CCCC2 | -61 | – | – | ?
Cc1cc(C)cc(NC(=O)c2ccc3c(O)c(S(=O)(=O)c4ccccc4)c(=O)[nH]c3c2)c1 | · | · | · | –
CCN1CCN(CC(=O)Nc2ccc(C(C)=O)cc2)CC1 | – | 4.47µM | – | –
O=C1S/C(=C\c2ccc(O)c([N+](=O)[O-])c2)C(=O)N1Cc1cccc([N+](=O)[O-])c1 | – | – | – | –
CCc1ccc(NC(=O)Cn2nnc(-c3ccccc3N)n2)cc1 | · | · | · | –
CC(=O)/C(N=Nc1nc2c([nH]1)c(=O)n(C)c(=O)n2C)=C(\C)O | – | 7.1µM | – | –
SMILES | CCT chaperon mod | A-T KAP1 phos | MmCpn inh | Anesthetic bind
Cc1ccc(C)c(S(=O)(=O)N2CCC3(CC2)OCCO3)c1 | – | – | – | –
O=C(NCc1nc2ccccc2[nH]1)C1=C[C@@H](c2ccc(C(F)(F)F)cc2)C[C@@H](OCCCCO)O1 | – | · | · | ·
Cc1ccc(C)c(N2CCN(C(=O)c3cc(C)nc4c3c(C)nn4-c3ccccc3)CC2)c1 | · | · | · | –
CCN(CC)CCCNC(=O)c1cn(CC(C)C)c(=O)c2c1c1ccccc1n2C | – | ? | – | –
CC(=O)Nc1cc(-c2cccc(C(=O)NCCN(C)C)c2)cn2c(-c3ccccc3)cnc12 | -38.1 | · | · | ·
COc1cc(NC(=O)NC(C)c2c(-n3cccc3)sc3c2CCN(C)C3)cc(OC)c1 (stereo unspecified) | · | · | · | –
COc1ccc(-c2ccc(CNc3ccc4[nH]c(=O)[nH]c4c3)o2)cc1Cl | · | · | · | –
COCCCNC(=O)C(C)n1c2ccccc2c2cnn(C)c(=O)c21 (stereo unspecified) | · | · | · | –
COc1ccccc1CNC(=O)CN1C(=O)CSc2ccc(S(=O)(=O)N(C)C)cc21 | · | · | · | –
COc1ccccc1NC(=O)Cn1nc(-c2ccc3c(c2)OCCO3)ccc1=O | – | – | – | 11.2µM
Cc1cc(C(=O)OCC(=O)Nc2ccccc2C)c(C)o1 | – | – | – | ·
Cc1ccc(NC(=O)Cn2nc(-c3ccccc3Cl)ccc2=O)c(Br)c1 | – | – | – | 10µM
O=S(=O)(c1cccc(NC(=S)Nc2ccc(Br)cc2Cl)c1)N1CCOCC1 | -62.7 | – | – | ?
COc1ccc(CCNC2=NCCS2)cc1 | – | – | – | –
S=c1nc(-c2ccccc2)[nH]c2ccc(Br)cc12 | – | 31.6µM | – | –
COc1cccc(CN2CC(C(=O)N(C)CCc3ccccc3)CCC2=O)c1 (stereo unspecified) | – | – | – | –
CNc1nc(-c2c[nH]c3ccccc23)cs1 | – | – | – | –
CC(NC(=O)Cn1nc(-c2ccccc2)c2ccccc2c1=O)c1ccccc1 (stereo unspecified) | – | – | – | 14µM
O=C1C([N+](=O)[O-])=C(O)c2cccc3cccc1c23 | · | 28µM | – | –
C#CCOCCOCCOCCNc1nc(N2CCN(C(=O)[C@H](CCC(=O)O)n3cc(C(N)Cc4ccc(O)cc4)nn3)CC2)nc(N2CCN(C(=O)[C@H](CCCCN)n3cc(C(N)[C@H](C)CC)nn3)CC2)n1 (stereo partly specified) | · | 40µM | – | –
O=C1S/C(=C\c2ccc(O)c([N+](=O)[O-])c2)C(=O)N1c1ccccc1Cl | – | – | – | 12.6µM
FC(F)C(F)(F)C(F)(F)C(F)(F)c1cc(-c2ccccc2)n[nH]1 | – | – | – | 14µM
Cc1cc(-c2ccccc2)n[nH]1 | – | – | – | –
COc1cc(S(=O)(=O)n2ccc(C)n2)c(OC)cc1Cl | – | – | – | –
O=C(C[n+]1ccc(/C=C/c2ccccc2)cc1)c1ccc2c(c1)OCCO2 | -66 | – | – | –
SMILES | CCT chaperon mod | A-T KAP1 phos | MmCpn inh | Anesthetic bind
CC(=O)OC1CC[C@@]2(C)C(CC[C@@]3(C)C2CC=C2C4CC(C)(C)CC[C@]4(C)CC[C@@]23C)C1(C)C (stereo partly specified) | · | · | · | –
COC(=O)N1C(=O)[C@](Cc2ccccc2)(c2ccccc2)N1C(=O)OC | – | 40µM | – | –
CCC(C)Sc1cccc(-c2nc3cc(C)ccn3c2NCc2ccccc2)c1 (stereo unspecified) | – | 22µM | – | ·
CCOC(=O)c1cccc(NC(=O)c2ccc3c(Cl)c4c(nc3c2)CCC4)c1 | · | · | · | –
CN1CCN(c2ccc(-c3cccc(NC(=O)COc4ccccc4)c3)nn2)CC1 | – | – | – | ·
O=C(COc1ccccc1)Nc1ccc(-c2ccc(N3CCOCC3)nn2)cc1 | -137.5 | – | – | ·
COC(=O)N1C(=O)[C@@](Cc2ccccc2)(c2ccccc2)N1C(=O)OC | – | ? | – | –
